The results in this text go back to ChEMBL document CHEMBL4513216, “Probing the Open Global Health Chemical Diversity Library for Multistage-Active Starting Points for Next-Generation Antimalarials” (ACS Infect Dis, 2020).

Screen size: about 69,000 compounds; about 8,600 (12%) showed an effect of 50% or more. Only a selection was taken, and strong results are over-represented in it overall.

The subject of this assay is Plasmodium berghei. Description: Screen against P. berghei liver stage (PbLuc), transformed with Luciferase, at 10uM. Type of assay: functional, HepG2. Particulars: tested at 10 uM.
Regarding `Cc1[nH]c(=O)[nH]c(=O)c1CN1CCCC(CCc2ccc(F)c(F)c2)C1` (stereo unspecified), the INHIBITION was determined as 4.48%.

Regarding `O=S(=O)(c1ccc2c(c1)OCCO2)N1CCc2ccccc2C1`, the INHIBITION worked out at 57.6%.

Take `CNC(=O)[C@H]1C[C@H]2OCC[C@H]2N(Cc2ccc(F)cc2)C1`: the INHIBITION stood at 33%.

For `Cn1cc(CC2CCN(C(=O)NCCCc3ccc(O)cc3)C2)cn1` (stereo unspecified), the INHIBITION amounted to 49.2%.

With `CC(C)n1ncc2c1NC(=O)CC21C(=O)Nc2c(Cl)cccc21` (stereo unspecified), the INHIBITION was -75.8%.

With `CO[C@@H]1CO[C@@]2(CCCN(C(=O)N3CCCC3)C2)C1`, the INHIBITION is 33.1%.

Consider `COc1ccc2nc(CNC(=O)C3CC4(CCNCC4)CN3C)[nH]c2c1` (stereo unspecified), for which the INHIBITION is given as 18.6%.

In the case of `CC(c1ccncn1)N(C)Cc1cc2cc3c(cc2[nH]c1=O)OCO3` (stereo unspecified), the INHIBITION is on record as 58.7%.

`Cc1nc2c(c(=O)[nH]1)CCN(Cc1ccc3c(c1)CCCN3C)C2`: the INHIBITION is given as 31.6%.

Turning to `O=C(Nc1nncs1)NC1CCCc2c1cnn2CCO` (stereo unspecified), the INHIBITION is reported as 21.7%.

Consider `CN1CC(c2cc(O)nc(NCc3cccc(F)c3)n2)CC1=O` (stereo unspecified), for which the INHIBITION is -34.6%.

As to `CS(=O)(=O)c1ccc(OCCCN2CCc3cncnc3C2)cc1`, the INHIBITION was found to be 31.2%.

Turning to `Cc1nc(C(C)(C)C)sc1C(=O)NCCNc1ncccc1C#N`, the INHIBITION is -26.6%.

Take `Cc1cnn(CC2CCCN2C(=O)c2ccccc2-n2cnnn2)c1` (stereo unspecified): the INHIBITION is given as -33.9%.

As for `CNC(=O)c1ccc(C2CN(C(=O)COC)CCO2)nc1` (stereo unspecified), the INHIBITION was found to be -26.8%.

As to `Cc1ccc(Nc2nccc(C3CCN(CC(N)=O)C3)n2)nc1` (stereo unspecified), the INHIBITION is given as 88.1%.

For the compound `CC(=O)N1CC2(CCN(c3ccc4ccccc4n3)CC2)CC1C(=O)O` (stereo unspecified), the INHIBITION is reported as 44%.

Turning to `O=C(NCc1cn2c(n1)CN(Cc1ccccn1)CC2)C1CCC1`, the INHIBITION stood at -8.94%.

With `COCC(=O)N1CCC2(CCCN(Cc3ccc(Cl)cc3)CC2)CC1`, the INHIBITION was determined as 17.6%.

With `CS(=O)(=O)NCC1CCCN(C(=O)c2ccc(Cl)o2)C1` (stereo unspecified), the INHIBITION is 15%.

Turning to `Cc1cccc(CN2CCCC3(CCN(CC4CCCO4)CC3)C2)n1` (stereo unspecified), the INHIBITION is on record as 53%.

As to `Cc1cnn(CC(C)NCc2ccc(OCc3ccncc3)cc2)c1` (stereo unspecified), the INHIBITION was 54.6%.

Regarding `O=C(NCC1CCOC1)Nc1ccc(Oc2ccc(F)cc2)nc1` (stereo unspecified), the INHIBITION worked out at 3.67%.

`CCc1cc(NC(=O)c2cccc(OCC(F)(F)F)n2)[nH]n1`: the INHIBITION is on record as -20.8%.

In the case of `Cc1n[nH]c(C2CN(C(=O)CCCn3cccn3)CCO2)n1` (stereo unspecified), the INHIBITION turned out to be -22.1%.

In the case of `O=C(COc1ccccc1)NS(=O)(=O)Cc1ccccc1`, the INHIBITION was 11.8%.

Consider `CCN(C)S(=O)(=O)NCC(C)(O)c1ccsc1` (stereo unspecified), for which the INHIBITION is on record as 31.7%.

For `CC(C)(C)C(=O)N1CCCc2c(cnn2-c2ccccc2)C1`, the INHIBITION was found to be -43.9%.

`Cc1cnn(CC2CCCN2CC(=O)N(C)Cc2ccc(C)o2)c1` (stereo unspecified): the INHIBITION came to -10.3%.

As for `COC(=O)c1cccc(C(=O)N(CCC#N)CC(C)(C)C)c1`, the INHIBITION turned out to be 68.6%.

As to `Cc1cc(C)nc(N2CCC(OCCN3CCCCC3)C2)n1` (stereo unspecified), the INHIBITION is 58.2%.

Consider `Cc1ccc(CN2CC[C@H]3OCC[C@@H](C(=O)NC4CC4)[C@@H]3C2)o1`, for which the INHIBITION is listed as 23.9%.

Take `Cc1cccc(COCC2c3nnn(C)c3CCN2Cc2ccoc2)n1` (stereo unspecified): the INHIBITION is -5.08%.

In the case of `CCC(=O)N1CCC(Cc2cc(Nc3ncccn3)ncn2)CC1`, the INHIBITION is 49.6%.

For `CN(C)CCN1C(=O)CCC12CCCN(C(=O)c1ccncc1F)C2` (stereo unspecified), the INHIBITION came to -24.1%.

Turning to `CN(C)c1cc(C(=O)Nc2cccnc2N2CCSCC2)ccn1`, the INHIBITION is reported as 2.97%.

Regarding `Cc1cc(C)n(CC2CN(c3ccc(C#N)cn3)CCO2)n1` (stereo unspecified), the INHIBITION is given as 23.7%.

Regarding `COc1ccccc1C(=O)N1CCN(C(=O)CCCc2cn[nH]c2)CC1`, the INHIBITION worked out at 32%.

Regarding `Cc1ccc(C(=O)N2CCN(CCc3ccccc3)CC2)c(=O)[nH]1`, the INHIBITION is reported as -6.45%.

In the case of `Cc1ccc(C(=O)N2[C@@H]3CC[C@H]2CC(=O)N(C)C3)c(=O)[nH]1`, the INHIBITION came to -1.85%.

In the case of `Cc1occc1C(=O)NCC(=O)N(C)CCCOc1ccc(F)cc1`, the INHIBITION is listed as 26.7%.

`Cc1nc(CN2C(=O)COC3(CCN(C(N)=O)CC3)C2C)cs1` (stereo unspecified): the INHIBITION was found to be -10.3%.

In the case of `O=C(C1CCCC1)N1CC2(CCCN(C3COC3)C2)Cc2ccccc21` (stereo unspecified), the INHIBITION is listed as -0.621%.

On to `CC(C)(C)N1CC(C(=O)N2CC(Oc3ccc(F)cc3)C2)CC1=O` (stereo unspecified), for which the INHIBITION is 18.5%.

As for `CSCC(C)NS(=O)(=O)c1ccc(C)c(N(C)C)c1` (stereo unspecified), the INHIBITION is -37.7%.

On to `Cc1noc(C)c1-c1nc(C2CCCN(C(=O)CN)C2)ccc1CO` (stereo unspecified), for which the INHIBITION is listed as 37.1%.

Regarding `Cc1cccc(C(=O)N2CCC3(CC(C(=O)N(C)C(C)C)=NO3)C2)c1` (stereo unspecified), the INHIBITION was 6.72%.

With `Cc1cnn(CC2CCCN2C(=O)CN(C)C2CC2)c1` (stereo unspecified), the INHIBITION is reported as 29.7%.

Take `CC(=O)N1CCC(C(=O)c2cc(C)cnc2N)CC1`: the INHIBITION was 39.2%.

As to `COc1ccccc1N1CC(NC(=O)Cn2cc(C)nn2)CC1=O` (stereo unspecified), the INHIBITION came out at -71.7%.

Consider `CC(CCc1ccccc1F)C(=O)NS(C)(=O)=O` (stereo unspecified), for which the INHIBITION is 12.9%.

In the case of `CC(C(=O)N1CCCN(c2ccc(C#N)cc2)CC1)n1cccn1` (stereo unspecified), the INHIBITION was 10%.

For the compound `CCn1ccc(C(=O)N2CCOC(c3nc(-c4cccs4)no3)C2)n1` (stereo unspecified), the INHIBITION is given as 42.6%.

Turning to `Cc1nc(CNC2CCCN(c3cccnn3)C2)no1` (stereo unspecified), the INHIBITION is reported as 26.5%.

`CS(=O)(=O)NCCCN1CCCC1c1cccc(Br)c1` (stereo unspecified): the INHIBITION is on record as -5.25%.

Regarding `COC1CCCN(C(=O)NCCCF)C1` (stereo unspecified), the INHIBITION stood at 55.5%.
